Reference: PubChem BioAssay (NCATS)
“And” between values parts separate entries of the source, which are not always exact repeats. Equal entries are not always repeated. Results filed as inconclusive are left out. The source made the active and inactive calls. Unless noted, the call rests on the fitted dose curve; in most records, active means well fitted curve in the direction sought with a large enough effect; inconclusive means small, poorly fitted or top-dose-only effect, or another doubt; inactive means no such curve, though single readings can be large; an effect the other way counts as inactive or inconclusive.

Key:
[1] = molecular target: Aldehyde dehydrogenase, mitochondrial (Homo sapiens) (UniProt P05091); experiment: qHTS for Inhibitors of the Aldehyde Dehydrogenase Family (ALDH2) Confirmatory screens (AID 2061303; active means well fitted inhibition curve with a large enough effect; title and protocol of this record describe different tests; further: nearly all actives have a fitted effect of over 45% in size; further: potency means the concentration at half of the fitted maximal effect)
[2] = qHTS for Inhibitors of the Aldehyde Dehydrogenase Family (ALDH1A2, ALDH1A3, ALDH2, ALDH3A1) (AID 2061307); further: nearly all actives have a fitted effect of over 50% in size; on Potency: test system not described further here; potency means the concentration at half of the fitted maximal effect
[3] = molecular target: Aldehyde dehydrogenase, mitochondrial (Homo sapiens) (UniProt P05091); experiment: qHTS for Inhibitors of the Aldehyde Dehydrogenase Family (ALDH2) Primary screen (AID 2061308); further: nearly all actives have a fitted effect of over 55% in size; further: potency means the concentration at half of the fitted maximal effect
[4] = molecular target: Retinaldehyde dehydrogenase 3 (Homo sapiens) (UniProt P47895); experiment: qHTS for Inhibitors of the Aldehyde Dehydrogenase Family (ALDH1A3) Primary screen (AID 2061315)
[5] = BET inhibitor-based combinations targeting novel dependencies in MECOM-rearranged (r) AML: SET-2 cell line (AID 2202231); conditions: SET-2 AML cells viability, CellTiter-Glo luminescence, 48 h; viability: active compounds read low, concentration not given here; further: potency means the concentration at half of the fitted maximal effect; nearly all actives have a fitted effect of over 35% in size
Summary of the method: (§1)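 Viability of cells (500 per well) is scored by luminescent CellTiter-Glo at 48 hr post-dosing. Eleven-point titrations are normalized to DMSO and empty controls and reduced to AUC values.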

[6] = BET inhibitor-based combinations targeting novel dependencies in MECOM-rearranged (r) AML: UCSD-AML1 cell line (AID 2202235); further: series mostly up to about 46 µM; nearly all actives have a fitted effect of over 40% in size
Summary of the method: (§2)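 Using pin-tool transfer, drugs were added in 11 doses to cells (500/well), incubated 48 hr, and assessed with CellTiter-Glo. Z-AUC is a mean-centring transformation applied separately to each screened line.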

[7] = BET inhibitor-based combinations targeting novel dependencies in MECOM-rearranged (r) AML: AML-191 cell line (AID 2202236; further: potency means the concentration at half of the fitted maximal effect; nearly all actives have a fitted effect of over 35% in size)
Summary of the method: as §1

[8] = BET inhibitor-based combinations targeting novel dependencies in MECOM-rearranged (r) AML: AML-194 cell line (AID 2202237; further: nearly all actives have a fitted effect of over 40% in size)
Summary of the method: as §1

[9] = molecular target: Aldehyde dehydrogenase 1A1 (Homo sapiens) (UniProt P00352); experiment: qHTS for Inhibitors of the Aldehyde Dehydrogenase Family (ALDH1A1) Confirmatory screens (AID 2061316); further: nearly all actives have a fitted effect of over 65% in size; further: potency means the concentration at half of the fitted maximal effect
[10] = molecular target: Retinaldehyde dehydrogenase 3 (Homo sapiens) (UniProt P47895); experiment: qHTS for Inhibitors of the Aldehyde Dehydrogenase Family (ALDH1A3) Confirmatory screens (AID 2061311); further: nearly all actives have a fitted effect of over 60% in size; further: potency means the concentration at half of the fitted maximal effect
[11] = molecular target: Retinal dehydrogenase 2 (Homo sapiens) (UniProt O94788); experiment: qHTS for Inhibitors of the Aldehyde Dehydrogenase Family (ALDH1A2) Confirmation screens (AID 2061314); further: nearly all actives have a fitted effect of over 65% in size; further: potency means the concentration at half of the fitted maximal effect
[12] = molecular target: Retinaldehyde dehydrogenase 3 (Homo sapiens) (UniProt P47895); experiment: qHTS for Inhibitors of the Aldehyde Dehydrogenase Family (ALDH1A3) Validation screen (AID 2061312); further: nearly all actives have a fitted effect of over 45% in size; further: potency means the concentration at half of the fitted maximal effect
[13] = BET inhibitor-based combinations targeting novel dependencies in MECOM-rearranged (r) AML: HNT-34 cell line (AID 2202234); further: nearly all actives have a fitted effect of over 35% in size
Summary of the method: as §2

[14] = BET inhibitor-based combinations targeting novel dependencies in MECOM-rearranged (r) AML: OCI-AML3 cell line (AID 2202232); conditions: Potency: OCI-AML3 viability; further: potency means the concentration at half of the fitted maximal effect; nearly all actives have a fitted effect of over 35% in size
Summary of the method: as §1

[15] = BET inhibitor-based combinations targeting novel dependencies in MECOM-rearranged (r) AML: MV-4-11 cell line (AID 2202233); further: potency means the concentration at half of the fitted maximal effect; nearly all actives have a fitted effect of over 45% in size
Summary of the method: as §2

Measured: Potency

CNC(=O)c1cc(Oc2ccc3nc(N[C@@H]4CCCC[C@H]4O)sc3c2)ccn1
inactive: [1] | [3] | [4] | [6] | [8]
active: [2] 10.1 µM | [5] 20.9 µM | [7] 14.8 µM

CC(=O)Nc1sc2c(c1-c1ccc(C(F)(F)F)cc1)CCNC2
inactive: [1] | [2] | [3] | [4] | [9]

COc1ccc(C2Nc3ccccc3C(=O)N2Cc2ccccc2)cc1COc1cccc(Cl)c1 (configuration not stated)
inactive: [3] | [4] | [9]
active: [1] 5.01 µM | [2] 5.65 µM

C[C@H](N)C(=O)Nc1cccc(-c2nn3c(=O)cc(N4CCNCC4)nc3s2)c1
inactive: [1] | [2] | [3] | [4]

O=C(C1CCN(Cc2ccccc2-c2ccccc2F)CC1)N1CCC(Cc2ccccc2)CC1
active: [1] 3.16 µM
inactive: [2] | [10] | [11]

COc1ccccc1-c1no[n+]([O-])c1C#N
inactive: [1] | [3] | [4] | [9]
active: [2] 3.18 µM

N#Cc1c(-c2ccc(O)cc2)no[n+]1[O-]
active: [2] 12.7 µM
inactive: [1] | [3] | [4]

FC(F)(F)c1cnc(N2CCN(C(=S)Nc3cc(Cl)ccn3)CC2)c(Cl)c1
inactive: [4]
active: [1] 7.12 µM | [2] 5.65 µM | [3] 12.6 µM | [9] 2.52 µM

CC(C)(C)OC(=O)N1CCN(c2ccc(NCc3coc(-c4ccc(C#N)cc4)c3)cc2)CC1
active: [1] 0.798 µM | [3] 2 µM | [9] 3.57 µM
inactive: [2] | [4]

CC1CCN(c2ccc(CNC(=O)CC3CCOCC3)cc2)CC1
inactive: [1] | [2]
active: [10] 10 µM

Cc1cc2c(s1)c1cnn(Cc3ccc(-n4cncn4)cc3)c(=O)c1n2C
inactive: [3] | [4]
active: [1] 25.1 µM | [2] 14.1 µM | [9] 11.3 µM

CC(=O)N1CCN(c2ccc(NCc3ccc(-c4cccc(Cl)c4)o3)cc2)CC1
active: [1] 1.13 µM | [2] 1.59 µM | [3] 2.24 µM | [9] 6.34 µM

Cc1cc2c(c(=O)[nH]1)OC(C(O)CC(C)C)O2 (configuration not stated)
inactive: [1] | [2] | [10]

CCn1cc2nc(SCc3cccc(C)c3)n(CCc3ccccc3)c(=O)c2n1
active: [1] 28.2 µM | [2] 3.98 µM | [10] 1.26 µM | [11] 3.24 µM

N#Cc1nc(Nc2ccccc2)nc(NC2CCCC2)n1
active: [1] 1.78 µM | [2] 0.631 µM
inactive: [3] | [4]

Cc1cc(N[S+](=O)([O-])c2cc3c(cc2Cl)NC(=O)CO3)ccc1Cl
inactive: [1] | [2] | [3] | [4] | [9]

Cc1ccc(-c2ccc(C=O)cc2)c(C)c1
active: [1] 4.7 µM | [2] 15.8 µM | [10] 0.355 µM | [11] 12.6 µM

CCOc1ccc(-c2nc(CSCC(=O)N3CCN(c4cccc(C(F)(F)F)c4)CC3)c(C)o2)cc1
active: [1] 8.91 µM | [2] 7.94 µM | [10] 2 µM

CC(C)(C)OC(=O)N1CCN(c2ccc(NCc3ccc(-c4ccc(C(C)(C)C)cc4)o3)cc2)CC1
inactive: [1] | [2] | [3]
active: [9] 10.1 µM

CN(C)c1ccc(/C=C/C(=O)Nc2cccc([S+](=O)([O-])Nc3ccccc3F)c2)cc1
inactive: [1] | [2] | [3] | [4]

COc1ccc(-c2cncc(NC(=O)c3cccs3)c2)cc1OC
inactive: [1] | [2] | [3] | [9]

Cc1ccc(NC(=O)CN2C(=O)N/C(=C\c3cccn3-c3ccc(P(=O)(O)O)cc3)C2=O)cc1
inactive: [1] | [2] | [3] | [4] | [9]

Cc1cc(F)ccc1[C@H]1C[C@@H](N2CCN3C(=O)CC[C@H]3C2)CCN1C(=O)N(C)[C@H](C)c1cc(C(F)(F)F)cc(C(F)(F)F)c1
active: [12] 7.94 µM
inactive: [1] | [2] | [10] | [11] | [4] | [9]

Cc1ccc(CNc2ccc(N3CCN(C)CC3)cc2)cc1
inactive: [1] | [2] | [3] | [4] | [9]

CN[C@@H]1[C@H](O[C@H]2[C@H](O[C@@H]3[C@@H](O)[C@H](O)[C@@H](N=C(N)N)[C@H](O)[C@H]3N=C(N)N)O[C@@H](C)[C@]2(O)C=O)O[C@@H](CO)[C@H](O)[C@H]1O
inactive: [1] | [2] | [10] | [12] | [11] | [4] | [9] | [13] | [8]

COc1cccc(Nc2nc(C#N)nc(NC3CCCC3)n2)c1
active: [2] 10.1 µM
inactive: [1] | [3] | [4] | [9]

N#Cc1nc(Nc2cccc(F)c2)nc(NC2CCCC2)n1
active: [1] 1.78 µM | [2] 3.55 µM
inactive: [3] | [4]

CC(=O)c1ccc(NC(=O)CSc2ccc3nc(-c4ccccc4)cn3n2)cc1
active: [1] 22.9 µM | [2] 0.0576 µM | [10] 0.258 µM | [11] 15.8 µM | [9] 1.82 µM

O=C1Cc2cc(C(=O)c3ccco3)ccc2N1
active: [1] 1.01 µM | [2] 0.565 µM | [10] 0.896 µM | [11] 2.52 µM
inactive: [4]

Oc1ccc(CNc2ccccc2F)c2cccnc12
inactive: [2] | [10]
active: [1] 2.83 µM | [11] 5.65 µM | [9] 2.25 µM

O=C(CN1C(=O)N/C(=C\c2cccn2-c2cccc(C(=O)O)c2)C1=O)Nc1ccc(F)cc1
inactive: [1] | [2] | [10] | [11] | [4]

COc1ccccc1-c1cc(NCCc2ccccn2)c2onc(C)c2n1
active: [10] 22.4 µM
inactive: [1] | [2] | [11] | [9]

O=C(NCc1ccc(F)c(F)c1)c1ccc2nnc(-c3cccc(C(F)(F)F)c3)n2c1
inactive: [1] | [10] | [11] | [9]
active: [2] 8.91 µM

COc1ccccc1-c1cc(-c2ccccc2OC)c2onc(C)c2n1
inactive: [1] | [2] | [11]
active: [10] 25.1 µM

CC(C)(C)OC(=O)N1CCN(c2ccc(NCc3cncc(-c4ccc(C#N)cc4)c3)cc2)CC1
inactive: [10] | [11] | [4] | [9]
active: [1] 1.79 µM | [2] 0.634 µM

O=C(Nc1cc(Cc2ccccc2)ccn1)c1ccc(-c2cccc([N+](=O)[O-])c2)o1
active: [1] 11.2 µM | [2] 7.08 µM | [10] 7.94 µM | [11] 5.01 µM
inactive: [4]

Cc1ccc(-n2c(=O)c3c(cnn3C)n(CC(=O)Nc3ccccc3C)c2=O)cc1
active: [10] 22.4 µM
inactive: [1] | [2] | [11] | [9]

Cc1ccc2nc3sc(C(=O)NCCN4CCOCC4)cc3cc2c1
inactive: [1] | [2] | [10] | [11] | [4] | [9]

Cc1c(NC(=O)c2cc3c(s2)CCCC3)cccc1-c1cn(C)c(=O)c(Nc2ccc(C3C(=O)N(C)CCN3C)cc2)n1 (configuration not stated)
inactive: [1] | [11] | [4] | [8]
active: [2] 10 µM | [10] 2 µM and 7.94 µM | [14] 16.6 µM | [15] 16.6 µM

CCn1cc2nc(SCc3ccc(C)cc3)n(CCc3ccccc3)c(=O)c2n1
active: [1] 14.1 µM | [2] 10 µM | [10] 0.447 µM | [11] 7.94 µM

COc1cccc(-c2nc(SCc3ccc(C)cc3)n3[nH]c(=O)cc3n2)c1
active: [10] 7.08 µM
inactive: [1] | [2] | [11] | [9]

COc1ccnc(NC(=S)N2CCN(c3cccc(C(F)(F)F)c3)CC2)c1
active: [1] 12.6 µM | [2] 8.91 µM | [10] 7.12 µM | [11] 22.5 µM | [9] 10.1 µM

Cc1noc(C)c1-c1cccc(-c2nn3c(=O)cc(N4CCNCC4)nc3s2)c1
inactive: [4]
active: [1] 3.98 µM | [2] 0.891 µM | [10] 17.8 µM | [11] 6.31 µM

O=c1c(Nc2ccc(Cl)c(Cl)c2)c(Nc2nnc(-c3ccncc3)s2)c1=O
inactive: [4]
active: [1] 2 µM | [2] 11.3 µM | [10] 11.2 µM | [11] 3.98 µM | [9] 8.96 µM

O=Cc1c(-c2ccccc2)no[n+]1[O-]
active: [1] 14.2 µM | [2] 0.565 µM | [10] 4 µM | [11] 11.3 µM | [9] 0.504 µM
inactive: [4]

COc1ccc(C2Nc3ccccc3C(=O)N2CC(C)(C)C)cc1COc1ccc(NC(C)=O)cc1 (configuration not stated)
active: [1] 11.2 µM | [2] 1.59 µM | [10] 15.8 µM | [11] 31.6 µM | [9] 25.2 µM
inactive: [4]

N#Cc1c(-c2ccc3c(c2)OCO3)no[n+]1[O-]
inactive: [1] | [10] | [4] | [9]
active: [2] 1.13 µM | [11] 10.1 µM

COc1ccc(S(=O)(=O)N2CCN(C(=O)c3ccc([N+](=O)[O-])o3)CC2)cc1
inactive: [1] | [2] | [10] | [11]
active: [9] 10 µM

CC(=O)Nc1sc2c(c1-c1cccc(F)c1)CCNC2
active: [11] 20.1 µM
inactive: [1] | [2] | [10] | [4] | [9]

COc1ccc(C2Nc3ccccc3C(=O)N2Cc2ccco2)cc1COc1cccc(NC(C)=O)c1 (configuration not stated)
active: [1] 11.3 µM | [2] 12.7 µM | [10] 11.3 µM | [11] 11.3 µM | [9] 4 µM
inactive: [4]

Fc1c(-c2ccc3ncnc(NCc4cccs4)c3c2)ccc2c1OCO2
inactive: [1] | [2] | [10] | [11] | [4] | [9]

O=C(O)c1cccnc1SC1=NS(=O)(=O)c2ccccc21
inactive: [1] | [2] | [10] | [4]
active: [11] 31.8 µM

Cn1ncc2c(C(=O)NCC(F)F)cc(-c3cccc(C(F)(F)F)c3)nc21
inactive: [1] | [2] | [11] | [9]
active: [10] 0.794 µM
